# Test results taken from the supplement of paper PMC10849652.
# The full data set covers some 8,800 targets. This sample favours those with a hit. About 0.5% of all pairs of compound and target were hits. Values without a mark were called inactive.
# How the values were obtained:
# Test in all cases: log2 fold change, soluble protein after heating vs DMSO (PISA); higher = thermal stabilisation; K562 lysate, 10 uM; active = over 0.2 and 3.5 SD of the protein, either way, in both replicates (recomputed)
# [1] = compound: C#Cc1cccc(Nc2ncnc3cc(OCCOC)c(OCCOC)cc23)c1 [erlotinib]
# In short: (§1)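 Thermal stability, expressed as log-two fold change relative to solvent controls, is given from duplicates. Crude K562 extract in PBS pH 7.4 with 1 mM MgCl2, at 1 mg/mL protein, was treated with 10 μM compound for 30 min and heated in aliquots for 3 min across 48°C-58°C. After pooling, adjustment to 0.5% NP-40 at 4°C and centrifugation at 21,000xg for 90 min, supernatant protein was measured by TMTpro 16plex LC-MS/MS with channel sums equalised.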
# [2] = compound: C/C(=N\NC(=O)C1=CC(=CC=C1)S(=O)(=O)N2CCOCC2)/C3=C(C=CC(=C3)Cl)O
# In short: as §1
# [3] = compound: C1=CC(=CC=C1C2=NC3=C(N2)C=C(C=C3)C(=O)N)OC4=CC=C(C=C4)Cl
# In short: as §1
# [4] = compound: C1=CC2=C(C=CC(=C2)/C=C\3/C(=O)NC(=NCC4=CC=CS4)S3)N=C1
# In short: as §1
# [5] = compound: C1=CC2=NC=CN=C2C=C1/C=C/3\C(=O)NC(=O)S3
# In short: as §1
# [6] = compound: C1=CC=C(C=C1)C2=NC(=C(N2)C3=CC=NC=C3)C4=CC(=C(C=C4)Cl)O
# In short: as §1
# [7] = compound: C1=CC=C2C(=C1)C3=NNC4=CC=CC(=C43)C2=O
# In short: as §1
# [8] = compound: C1CCN(C1)C(=O)NC2=CC=CC(=C2)NC3=NC=C(C(=N3)NCCC4=CN=CN4)Br
# In short: as §1
# [9] = compound: C1CN(CCC1(CC2=CC=C(C=C2)Cl)N)C3=NC=NC4=C3C=CN4
# In short: as §1
# [10] = compound: C1COCCN1CCN2C3=CC=CC=C3N=C2NC(=O)C4=CC(=CC=C4)[N+](=O)[O-] [IRAK-1-4 Inhibitor I]
# In short: as §1
# [11] = compound: C=CC(=O)N1CCC[C@@H](n2nc(-c3ccc(Oc4ccccc4)cc3)c3c(N)ncnc32)C1 [ibrutinib]
# In short: as §1
# [12] = compound: CC(=O)c1cnc2ccc(-c3cc(Cl)c(O)c(Cl)c3)nc2c1N[C@H]1CC[C@H](CN(C)C)CC1
# In short: as §1
# [13] = compound: CC(C)(C)Cn1c(N)nc2ccc(-c3[nH]c(C(C)(C)C)nc3-c3ccc(F)cc3)nc21 [ralimetinib]
# In short: as §1
# [14] = compound: CC(C)(O)CC(=O)NCCn1ccc2ncnc(Nc3ccc(Oc4cccc(C(F)(F)F)c4)c(Cl)c3)c21
# In short: as §1
# [15] = compound: CC(C)C1=C2N=C(C=C(N2N=C1)NCC3=CC=CC=C3)NCCCCCCN
# In short: as §1
# [16] = compound: CC1=C(C(CC(=O)N1)C2=CC=C(C=C2)C(F)(F)F)C(=O)NC3=C(C=C4C(=C3)C=NN4)F
# In short: as §1
# [17] = compound: CC1=C(C2=C(C=C1)C(=O)C3=CC=CC=C3N2CCCN)C
# In short: as §1
# [18] = compound: CC1=C(C=C(C=C1)NC(=O)C2=CC(=CC=C2)C(C)(C)C#N)NC3=CC4=C(C=C3)N=CN(C4=O)C
# In short: as §1
# [19] = compound: CC1=C(C=C(C=C1)NC(=O)C2=CC(=CC=C2)N(C)C)NC(=O)C3=CC=C(C=C3)O
# In short: as §1
# [20] = compound: CC1=CC=C(C=C1)SC2=C3C=C(SC3=CN=C2)C(=O)N
# In short: as §1
# Sequence of UniProt Q8N201 (Q8N201 whole entry, looked up): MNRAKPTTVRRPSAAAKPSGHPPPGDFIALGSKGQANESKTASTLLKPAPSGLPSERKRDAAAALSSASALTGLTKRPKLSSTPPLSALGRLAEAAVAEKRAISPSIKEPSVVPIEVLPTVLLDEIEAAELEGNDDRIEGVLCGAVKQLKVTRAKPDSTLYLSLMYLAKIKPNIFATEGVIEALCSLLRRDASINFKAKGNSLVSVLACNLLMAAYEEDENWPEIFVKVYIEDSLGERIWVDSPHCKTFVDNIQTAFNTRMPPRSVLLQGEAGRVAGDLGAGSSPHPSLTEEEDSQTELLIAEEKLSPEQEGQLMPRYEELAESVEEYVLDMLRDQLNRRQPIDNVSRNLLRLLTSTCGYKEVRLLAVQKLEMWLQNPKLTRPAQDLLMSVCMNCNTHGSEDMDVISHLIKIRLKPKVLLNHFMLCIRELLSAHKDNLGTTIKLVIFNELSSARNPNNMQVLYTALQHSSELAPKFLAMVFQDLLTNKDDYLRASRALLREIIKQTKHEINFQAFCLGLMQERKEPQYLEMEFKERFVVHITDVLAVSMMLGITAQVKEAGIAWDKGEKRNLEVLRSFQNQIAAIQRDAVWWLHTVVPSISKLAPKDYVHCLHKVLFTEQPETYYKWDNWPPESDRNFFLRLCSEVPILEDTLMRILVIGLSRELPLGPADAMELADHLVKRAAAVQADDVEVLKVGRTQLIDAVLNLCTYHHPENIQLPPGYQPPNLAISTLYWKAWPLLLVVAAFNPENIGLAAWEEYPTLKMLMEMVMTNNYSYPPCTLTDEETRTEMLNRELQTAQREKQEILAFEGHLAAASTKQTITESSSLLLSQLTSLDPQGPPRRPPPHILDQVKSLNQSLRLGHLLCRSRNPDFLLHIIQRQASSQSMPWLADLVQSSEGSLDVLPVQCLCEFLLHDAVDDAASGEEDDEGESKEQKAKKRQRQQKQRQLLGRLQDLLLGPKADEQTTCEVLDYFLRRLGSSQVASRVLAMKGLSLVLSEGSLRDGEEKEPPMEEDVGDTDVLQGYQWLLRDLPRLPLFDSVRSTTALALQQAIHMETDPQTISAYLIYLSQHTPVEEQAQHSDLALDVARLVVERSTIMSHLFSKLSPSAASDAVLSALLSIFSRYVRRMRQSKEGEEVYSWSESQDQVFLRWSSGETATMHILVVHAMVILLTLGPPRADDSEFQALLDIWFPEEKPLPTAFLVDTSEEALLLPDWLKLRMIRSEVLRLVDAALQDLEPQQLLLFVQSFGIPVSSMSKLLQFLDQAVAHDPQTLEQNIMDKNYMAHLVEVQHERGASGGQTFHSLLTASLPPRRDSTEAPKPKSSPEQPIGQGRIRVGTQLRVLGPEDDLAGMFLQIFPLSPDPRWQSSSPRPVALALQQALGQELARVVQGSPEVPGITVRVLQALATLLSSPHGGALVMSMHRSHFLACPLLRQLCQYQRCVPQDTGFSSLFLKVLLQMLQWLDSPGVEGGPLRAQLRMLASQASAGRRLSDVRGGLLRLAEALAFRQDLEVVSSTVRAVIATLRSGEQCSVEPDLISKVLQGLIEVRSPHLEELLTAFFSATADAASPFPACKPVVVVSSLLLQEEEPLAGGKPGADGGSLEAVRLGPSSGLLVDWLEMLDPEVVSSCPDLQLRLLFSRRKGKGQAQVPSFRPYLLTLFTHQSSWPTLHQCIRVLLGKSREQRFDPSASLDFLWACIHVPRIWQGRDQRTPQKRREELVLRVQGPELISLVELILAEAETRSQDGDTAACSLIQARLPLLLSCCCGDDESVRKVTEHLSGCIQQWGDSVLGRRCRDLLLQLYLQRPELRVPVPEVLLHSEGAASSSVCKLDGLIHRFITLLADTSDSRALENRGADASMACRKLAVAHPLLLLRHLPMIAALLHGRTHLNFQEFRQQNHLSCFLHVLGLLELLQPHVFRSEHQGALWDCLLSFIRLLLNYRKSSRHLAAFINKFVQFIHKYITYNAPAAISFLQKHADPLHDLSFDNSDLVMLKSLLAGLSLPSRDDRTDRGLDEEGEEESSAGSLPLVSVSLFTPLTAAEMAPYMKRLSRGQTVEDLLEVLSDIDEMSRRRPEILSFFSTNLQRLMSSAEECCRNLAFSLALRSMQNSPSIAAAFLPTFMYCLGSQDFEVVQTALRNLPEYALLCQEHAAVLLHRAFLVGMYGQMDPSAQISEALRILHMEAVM
# Sequence of UniProt Q99871 (Q99871 whole entry, looked up): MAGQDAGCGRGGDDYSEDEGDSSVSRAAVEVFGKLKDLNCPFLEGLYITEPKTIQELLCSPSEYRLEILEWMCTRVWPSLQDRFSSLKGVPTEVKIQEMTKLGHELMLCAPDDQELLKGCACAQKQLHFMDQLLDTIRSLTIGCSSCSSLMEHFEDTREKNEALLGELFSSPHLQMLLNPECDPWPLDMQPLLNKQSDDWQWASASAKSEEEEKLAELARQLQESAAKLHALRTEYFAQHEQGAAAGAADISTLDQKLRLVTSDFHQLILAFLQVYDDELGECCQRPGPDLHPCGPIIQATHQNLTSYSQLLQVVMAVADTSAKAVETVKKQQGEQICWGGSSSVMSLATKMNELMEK
# Sequence of UniProt O15357 (O15357 whole entry, looked up): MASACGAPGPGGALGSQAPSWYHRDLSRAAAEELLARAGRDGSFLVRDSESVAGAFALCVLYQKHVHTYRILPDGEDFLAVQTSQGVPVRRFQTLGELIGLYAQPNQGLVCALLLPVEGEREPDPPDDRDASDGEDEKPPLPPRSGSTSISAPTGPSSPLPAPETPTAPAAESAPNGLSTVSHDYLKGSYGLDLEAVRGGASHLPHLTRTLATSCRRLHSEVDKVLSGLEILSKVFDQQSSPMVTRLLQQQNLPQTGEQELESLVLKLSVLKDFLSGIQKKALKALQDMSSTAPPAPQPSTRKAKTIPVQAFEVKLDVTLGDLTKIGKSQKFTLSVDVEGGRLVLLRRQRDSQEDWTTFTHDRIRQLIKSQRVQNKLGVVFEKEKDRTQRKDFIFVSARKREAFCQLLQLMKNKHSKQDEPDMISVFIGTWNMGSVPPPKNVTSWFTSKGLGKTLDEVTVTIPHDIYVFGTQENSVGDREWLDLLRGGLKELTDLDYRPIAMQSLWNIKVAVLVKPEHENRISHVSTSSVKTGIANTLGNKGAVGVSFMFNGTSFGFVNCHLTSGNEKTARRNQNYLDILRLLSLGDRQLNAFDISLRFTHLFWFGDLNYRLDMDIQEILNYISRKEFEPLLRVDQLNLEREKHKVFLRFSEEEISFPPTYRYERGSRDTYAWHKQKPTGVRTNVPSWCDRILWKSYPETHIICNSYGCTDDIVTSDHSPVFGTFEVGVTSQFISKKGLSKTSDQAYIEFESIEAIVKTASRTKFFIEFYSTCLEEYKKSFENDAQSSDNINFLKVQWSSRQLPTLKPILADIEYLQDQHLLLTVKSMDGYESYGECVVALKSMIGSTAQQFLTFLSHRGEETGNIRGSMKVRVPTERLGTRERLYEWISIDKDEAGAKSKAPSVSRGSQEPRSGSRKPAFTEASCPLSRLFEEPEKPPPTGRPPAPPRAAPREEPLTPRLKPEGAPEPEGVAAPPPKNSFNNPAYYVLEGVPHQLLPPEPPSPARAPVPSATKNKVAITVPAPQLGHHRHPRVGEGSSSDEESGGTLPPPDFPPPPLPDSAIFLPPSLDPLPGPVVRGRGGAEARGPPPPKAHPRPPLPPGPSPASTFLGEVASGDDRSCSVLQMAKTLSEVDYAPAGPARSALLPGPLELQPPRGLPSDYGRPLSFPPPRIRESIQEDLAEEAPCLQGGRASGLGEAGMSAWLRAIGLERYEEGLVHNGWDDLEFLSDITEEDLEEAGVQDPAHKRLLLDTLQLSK
# Sequence of UniProt Q49A26 (Q49A26 whole entry, looked up): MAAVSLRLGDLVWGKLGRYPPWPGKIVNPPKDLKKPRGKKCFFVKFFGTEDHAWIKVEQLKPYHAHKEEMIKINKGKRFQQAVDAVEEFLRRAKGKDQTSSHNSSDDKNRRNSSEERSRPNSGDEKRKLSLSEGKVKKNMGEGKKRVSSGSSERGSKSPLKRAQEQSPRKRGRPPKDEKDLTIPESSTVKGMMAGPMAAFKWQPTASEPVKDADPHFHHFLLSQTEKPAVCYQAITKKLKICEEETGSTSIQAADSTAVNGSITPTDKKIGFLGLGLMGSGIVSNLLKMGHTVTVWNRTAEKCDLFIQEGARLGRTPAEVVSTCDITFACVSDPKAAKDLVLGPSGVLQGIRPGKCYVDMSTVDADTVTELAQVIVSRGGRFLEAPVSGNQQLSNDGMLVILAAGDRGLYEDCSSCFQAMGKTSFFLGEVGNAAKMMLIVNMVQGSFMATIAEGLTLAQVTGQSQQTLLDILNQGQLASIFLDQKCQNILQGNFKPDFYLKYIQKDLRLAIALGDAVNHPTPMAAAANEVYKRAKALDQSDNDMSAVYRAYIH
# Sequence of UniProt Q9BX10 (Q9BX10 whole entry, looked up): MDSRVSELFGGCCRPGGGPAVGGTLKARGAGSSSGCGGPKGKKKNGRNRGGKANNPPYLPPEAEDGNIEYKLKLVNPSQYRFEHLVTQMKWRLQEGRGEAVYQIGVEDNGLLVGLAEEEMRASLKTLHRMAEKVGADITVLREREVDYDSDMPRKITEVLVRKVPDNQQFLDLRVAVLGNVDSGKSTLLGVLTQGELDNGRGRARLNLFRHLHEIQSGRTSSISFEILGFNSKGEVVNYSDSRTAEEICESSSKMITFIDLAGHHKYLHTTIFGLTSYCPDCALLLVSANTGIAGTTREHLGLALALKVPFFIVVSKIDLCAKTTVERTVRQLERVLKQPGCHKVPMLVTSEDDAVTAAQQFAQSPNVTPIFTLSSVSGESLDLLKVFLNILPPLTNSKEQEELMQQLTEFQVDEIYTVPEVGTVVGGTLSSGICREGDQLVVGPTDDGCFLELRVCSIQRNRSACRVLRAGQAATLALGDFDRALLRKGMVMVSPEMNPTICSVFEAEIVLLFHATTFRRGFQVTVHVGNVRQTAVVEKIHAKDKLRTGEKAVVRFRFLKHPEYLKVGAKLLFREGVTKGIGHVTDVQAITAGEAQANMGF
Target,log2 fold change [1],log2 fold change [2],log2 fold change [3],log2 fold change [4],log2 fold change [5],log2 fold change [6],log2 fold change [7],log2 fold change [8],log2 fold change [9],log2 fold change [10],log2 fold change [11],log2 fold change [12],log2 fold change [13],log2 fold change [14],log2 fold change [15],log2 fold change [16],log2 fold change [17],log2 fold change [18],log2 fold change [19],log2 fold change [20]
INTS1 (UniProt Q8N201),0.016,0.063,0.013,-0.071,-0.017,0.027,-0.097,-0.01,0.025,0.016,-0.103,0.177,0.053,-0.007,-0.052,-0.052,0.038,-0.032,0.035,0.026
ISY1 isoform 1 (UniProt Q9ULR0),0.022,0.07,0.02,0.06,0.018,0.004,-0.004,0.031,0.068,0.014,0.019,0.028,0.007,-0.029,-0.056,-0.019,-0.157,-0.006,-0.02,-0.04
HSD17B12 (UniProt Q53GQ0),-0.018,-0.026,-0.03,-0.018,0.036,0.006,-0.006,-0.022,0.047,0.03,-0.016,0.004,-0.026,0.048,0.069,0,0.024,-0.036,0.049,0.003
IMMT (UniProt Q16891),0.008,0.058,-0.176,0.035,0.024,-0.001,-0.031,0.016,-0.026,-0.007,-0.015,0.006,-0.018,-0.045,-0.017,-0.007,0.038,0.003,0.011,0.031
GOLGA6B (UniProt A6NDN3),0.092,-0.061,-0.082,0.033,0.08,-0.013,-0.054,0.011,0.032,-0.022,-0.034,0.003,-0.047,-0.187,-0.057,-0.127,-0.114,0.045,0.066,0
"HDLBP, A0A024R4E5",0.043,0.008,0.02,-0.001,-0.024,-0.001,-0.046,-0.003,0.004,-0.005,-0.034,-0.007,0.029,-0.014,-0.012,0.007,-0.004,-0.009,0.042,0.003
HAUS7 isoform 2 (UniProt Q99871),0.104,0.106,0.028,-0.005,0,0.048,-0.006,-0.011,0.164,-0.028,0.082,0.105,-0.002,-0.031,0.05,-0.003,0.028,-0.031,0.021,-0.054
HDAC10 (UniProt Q969S8),0.064,0.126,0.035,-0.155,-0.201,-0.111,-0.043,-0.204,0.053,0.016,-0.038,0.019,-0.106,0.144,-0.207,-0.11,-0.088,0.037,0.022,0.017
INF2 (UniProt Q27J81),0.004,-0.014,-0.027,0.069,0.004,-0.024,-0.019,0.031,0.056,-0.011,0.036,-0.007,0.018,0.049,-0.012,0.004,0.07,-0.004,-0.027,-0.015
INTS7 (UniProt Q9NVH2),0.076,-0.183,-0.01,0.041,0.441 (active),-0.044,0.026,-0.019,0.035,0,0.012,0.061,0.083,-0.024,0.023,0.023,-0.09,0.543 (active),0.007,0.039
GTPBP2 (UniProt Q9BX10),-0.008,-0.051,-0.05,-0.002,-0.011,0.02,-0.032,-0.058,-0.017,0.023,0.008,-0.123,0.042,-0.035,0,0.004,-0.018,0,0.047,-0.032
GOLGA1 (UniProt Q92805),0.029,0.09,-0.002,-0.004,0.021,0,0.124,0.018,0.038,0.017,0.128,0.008,-0.024,-0.018,-0.019,0.081,0.027,-0.023,0.019,0.034
INPPL1 (UniProt O15357),-0.01,-0.034,-0.018,-0.052,-0.006,-0.02,-0.051,-0.021,0.003,-0.034,0.012,0.02,0.049,-0.013,0.004,0.011,-0.005,-0.001,0.034,0.014
GLYR1 (UniProt Q49A26),0.025,0.061,-0.018,0.021,0.041,0.029,-0.01,0.11,0.035,0.006,0.113,0.017,0.038,-0.15,0.033,0.07,-0.339 (active),0.126,0.106,0.032
KDM5C (UniProt P41229),0.052,0.017,0.022,-0.059,-0.009,-0.041,-0.031,-0.053,-0.002,0.01,0.089,-0.132,0.005,-0.02,0.015,0.01,0.012,-0.013,0.031,0.001
HEATR6 (UniProt Q6AI08),-0.033,0.024,-0.002,0.022,0.085,-0.006,-0.026,-0.03,-0.007,-0.028,0.045,-0.036,0.064,-0.031,-0.051,0.033,-0.069,-0.004,0.083,-0.009
